This is an account of results in PubChem BioAssay AID2284351 (EPA ToxCast).

Active and inactive are the calls of the source. The calls were made as follows: active = hit-call score of the fitted dose curve at least 0.9, where 1 is the maximum; inactive = score below 0.9.

The term AC50 denotes the concentration giving half of the maximal activity seen.

Sequence of Peroxisome proliferator-activated receptor gamma (Homo sapiens) (P37231 whole entry, looked up): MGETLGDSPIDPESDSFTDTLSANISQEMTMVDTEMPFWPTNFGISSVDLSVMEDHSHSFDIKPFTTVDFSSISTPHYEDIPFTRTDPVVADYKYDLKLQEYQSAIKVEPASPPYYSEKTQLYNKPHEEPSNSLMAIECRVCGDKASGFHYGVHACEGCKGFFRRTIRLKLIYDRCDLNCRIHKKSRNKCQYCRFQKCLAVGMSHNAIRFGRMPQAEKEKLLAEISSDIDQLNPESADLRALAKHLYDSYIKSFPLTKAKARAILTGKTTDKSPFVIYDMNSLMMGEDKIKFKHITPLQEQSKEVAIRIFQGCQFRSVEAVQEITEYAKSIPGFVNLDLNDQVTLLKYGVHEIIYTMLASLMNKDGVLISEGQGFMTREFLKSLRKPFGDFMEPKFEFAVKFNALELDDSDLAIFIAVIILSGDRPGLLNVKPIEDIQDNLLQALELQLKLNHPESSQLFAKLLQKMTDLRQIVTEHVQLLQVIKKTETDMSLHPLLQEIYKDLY

For the assay, the target named is Peroxisome proliferator-activated receptor gamma (Homo sapiens) (UniProt P37231). Nature of the assay: ATG_hPPARg_EcoTox2: Attagene TRANS-FACTORIAL EcoTox-2 HepG2 Assay for human Peroxisome Proliferator-activated Receptor gamma (PPARg). The procedure:
ATG_EcoTox2 is a cell-based, multiplexed assay created by modifying the existing Attagene TRANS-FACTORIAL system to include a panel of nuclear receptors from some or all the following species: human (Homo sapiens), african clawed frog (Xenopus laevis), rainbow trout (Oncorhynchus mykiss), japanese medaka (Oryzias latipes), and zebrafish (Danio rerio). The ECOTOX2-FACTORIAL format uses HepG2, a human liver cell line, with measurements taken at 24 hours after chemical dosing in a 24-well plate. ATG_hPPARg_EcoTox2 is one of 29 assay components calculated in the ATG_EcoTox2 assay. It is designed to make measurements of mRNA induction, a form of inducible reporter, as detected with fluorescence intensity signals by Reverse transcription polymerase chain reaction (RT-PCR) and Capillary electrophoresis technology.The assay endpoint ATG_hPPARg_EcoTox2 was analyzed in the positive analysis fitting direction relative to DMSO as the negative control and baseline of activity. Using a type of inducible reporter, measures of mRNA for gain-of-signal activity can be used to understand the reporter gene at the transcription factor-level as they relate to the gene PPARg. Furthermore, this assay endpoint can be referred to as a primary readout, because this assay has produced multiple assay endpoints where this one serves a reporter gene function. To generalize the intended target to other relatable targets, this assay endpoint is annotated to the nuclear receptor intended target family, where the subfamily is non-steroidal.
Human liver HepG2 cells are transiently transfected with multiple reporter transcription units (MRTUs) in 6-well plates using FuGene 6 reagent (Roche; 3 ml FuGene/1 mg DNA). The MRTU constructs are regulated by a cis-regulating element (promoter). Each RTU expresses a GAL4-UAS that regulates the transcription of a nearby target reporter gene sequence. A major difference between the CIS and TRANS system is that in CIS activities of endogenous TFs are measured, whereas the TRANS assay evaluates changes in activities of exogenous, chimeric NR-Gal4 proteins. […] At the end of 24 hour incubation, total RNA was isolated using TriZol reagent (Invitrogen). The isolated RNA is then reverse-transcribed using oligo(dT) primer and Mo-MLV reverse transcriptase (Invitrogen) with DNAse I (Ambion) treatment for 30 min. The one-tenth of the produced cDNA was amplified by PCR using Taq DNA polymerase (Invitrogen) and two reporter sequence-specific primers. […] The fragments were purified using Qiaquick PCR columns (Qiagen), analyzed on an ABI 3130xL genetic analyzer (Applied Biosystems) with peak positions identified by using a set of X-rhodamine (ROX)-labeled MapMarker1000 molecular weight standards (BioVentures). […]
`O=P(Oc1ccccc1)(Oc1ccccc1)Oc1ccccc1`: the AC50 was 5.76 µM (active). Take `[Cl][Sn]([c]1ccccc1)([c]1ccccc1)[c]1ccccc1`: the AC50 is 0.0461 µM (active). As to `CCCCOCN(C(=O)CCl)c1c(CC)cccc1CC`, the AC50 is 1.53 µM (active). Take `O=S(=O)(O)C(F)(F)C(F)(F)C(F)(F)C(F)(F)C(F)(F)C(F)(F)F`: the AC50 is 42.7 µM (active).
